In PubChem BioAssay:
Active and inactive are the calls of the source. Unless noted, the rule behind the calls is not given here.

How the values were obtained:
[1] = test system: Wnt5a (protein binding on small-molecule microarray); assay: Wnt5a binders on small-molecule microarray, primary screen, biophysical, 635/667 nm fluorescence (AID 1142); conditions: 635 nm fluorescence, higher = more signal;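 note: fluorescence read at 667 nm with signal to noise per printed feature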
[2] = cell viability in Huh7 cells, primary screen, cytotoxicity control for HCV replication inhibitor project, CellTiter-Glo luminescence, basal, 48 h (AID 1143); conditions: Huh7 HCV replicon, higher = more signal, called active from +8 up or from −8 down;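 note: Huh7 hepatoma cells carrying a hepatitis C replication reporter with no stimulus; test concentration not given here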
[3] = P. aeruginosa biofilm formation inhibitors, primary screen, PAO1 strain, BacTiter-Glo luminescence, LB-PBS (AID 1144); conditions: 12 h, higher = more signal
[4] = CREB reporter modulators without forskolin, primary screen, cell-based, PC12, CRE-LacZ reporter, unstimulated (AID 1145); conditions: no forskolin, luminescence, 4.5 h, higher = more signal, called active from +8 up or from −8 down
[5] = CREB reporter modulators under forskolin, primary screen, cell-based, PC12, CRE-LacZ reporter, forskolin-stimulated (AID 1146); conditions: luminescence, 4.5 h, higher = more signal, called active from +8 up or from −8 down;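 note: PC12 cells with 6xCRE LacZ reporter stimulated by forskolin 10 µM; beta-galactosidase reporter signal reflecting CREB driven transcription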
[6] = molecular target: Streptavidin (Streptomyces avidinii) (UniProt P22629); assay: streptavidin binders on small-molecule microarray, primary screen, artefact control for SMM compound annotation, biophysical, 635/667 nm fluorescence (AID 1147); conditions: streptavidin binding, higher = more signal;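 note: signal reflects streptavidin binding to arrayed compounds as a control protein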
[7] = small-molecule binders of probe aInhba, primary screen, biochemical, small-molecule microarray, 635/667 nm fluorescence (AID 1148); conditions: higher = more signal;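 note: score merges 667nm spot fluorescence with signal-to-noise for antibody binding to printed compounds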
Torsin-1A (Homo sapiens) [8] = molecular target: Torsin-1A (Homo sapiens) (UniProt O14656); assay: torsin A binders from cell lysate, primary screen, small-molecule microarray, wild-type, 635/667 nm (AID 1149); conditions: COS7 hTOR1A-WT lysate, 635 nm fluorescence, higher = more signal
Torsin-1A (Homo sapiens) [9] = molecular target: Torsin-1A (Homo sapiens) (UniProt O14656); assay: small-molecule binders of mutant TOR1A in lysate, primary screen, cell lysate, small-molecule microarray, COS7 lysate, 635/667 nm fluorescence (AID 1150); conditions: COS7 hTOR1A mutant lysate, 635 nm fluorescence, higher = more signal;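 note: score pools 667 nm emission and signal to noise measuring lysate protein binding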
[10] = test system: Sonic hedgehog protein (Shh); assay: small-molecule binders of Shh protein, primary screen, biochemical, small-molecule microarray, 635/667 nm fluorescence (AID 1151); conditions: small-molecule microarray binding, 635 nm fluorescence; higher = more signal;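 note: Shh protein binding to compounds spotted on small-molecule microarray slides; score combines spot fluorescence intensity with signal-to-noise across triplicate slides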

Torsin-1A (Homo sapiens), sequence (O14656 whole entry, looked up): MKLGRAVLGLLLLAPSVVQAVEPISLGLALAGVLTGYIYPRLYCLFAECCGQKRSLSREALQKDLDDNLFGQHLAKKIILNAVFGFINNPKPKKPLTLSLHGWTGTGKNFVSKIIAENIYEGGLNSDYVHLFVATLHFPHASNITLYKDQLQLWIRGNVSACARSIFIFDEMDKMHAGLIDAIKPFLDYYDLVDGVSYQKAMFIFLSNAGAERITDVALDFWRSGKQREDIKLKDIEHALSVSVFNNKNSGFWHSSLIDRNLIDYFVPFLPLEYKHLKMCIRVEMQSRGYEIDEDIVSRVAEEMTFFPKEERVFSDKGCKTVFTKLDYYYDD
Streptavidin (Streptomyces avidinii), sequence (P22629 whole entry, looked up): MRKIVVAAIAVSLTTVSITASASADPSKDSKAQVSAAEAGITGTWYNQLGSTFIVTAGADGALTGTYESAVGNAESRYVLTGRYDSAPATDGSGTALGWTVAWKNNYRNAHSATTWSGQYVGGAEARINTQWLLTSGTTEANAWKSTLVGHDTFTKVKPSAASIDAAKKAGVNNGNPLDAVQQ

| Structure (SMILES) | composite z-score [1] | z-score [2] | z-score [3] | z-score [4] | z-score [5] | composite z-score [6] | composite z-score [7] | composite z-score (Torsin-1A (Homo sapiens) [8]) | composite z-score (Torsin-1A (Homo sapiens) [9]) | composite z-score [10] |
| --- | --- | --- | --- | --- | --- | --- | --- | --- | --- | --- |
| Cc1ccc(S[C@]2(C(=O)NCC(F)(F)F)CC(=O)N(C3Cc4ccccc4C3)[C@@H]2c2ccc(CO)cc2I)cc1 | -0.465 | -1.42 (inactive) | -0.46 (inactive) | -0.231 (inactive) | 0.0489 (inactive) | -0.457 | -0.0471 | 0.108 | -0.248 | -0.703 |
| COCCOC(=O)N1C(=O)[C@@]2(c3cc(C#CCC(C(=O)OC)C(=O)OC)ccc31)[C@H](c1ccccc1OCCO)N1[C@H](c3ccccc3)[C@H](c3ccccc3)OC(=O)[C@H]1[C@@H]2C(=O)Nc1nc2ccccc2s1 | 0.964 | -2.67 (inactive) | -1.9 (inactive) | -0.375 (inactive) | -0.705 (inactive) | 0.129 | 0.135 | 0.983 | 1.08 | 1.49 |
| C=C(CCCC)/C(=C/C[C@H](OC(C)=O)c1ccc(CO)o1)c1cc(C(=O)OC)ccc1OC | 0.244 | -3.43 (inactive) | -0.193 (inactive) | 0.709 (inactive) | 0.0467 (inactive) | 0.772 | 0.0622 | 0.206 | -0.0953 | 1.53 |
| O=C1O[C@H](c2ccccc2)[C@H](c2ccccc2)N2[C@H]1[C@@H](C(=O)NC[C@H](O)c1ccccc1)[C@]1(C(=O)Nc3ccc(C#CC4(O)CCCCCC4)cc31)[C@H]2c1ccccc1OCCO | 1.21 | -5.52 (inactive) | -0.52 (inactive) | -0.325 (inactive) | -0.349 (inactive) | -0.428 | 0.214 | 0.644 | 1.08 | 0.877 |
| C=CCOC(=O)[C@H]1[C@@H]2C(=O)O[C@@H](c3ccccc3)[C@@H](c3ccccc3)N2[C@@H](c2ccc(OCCOC(=O)[C@H]3C[C@H]4C(=O)N[C@@H](CCCC[N+](C)(C)C)C(=O)N4[C@H]3c3ccc(O)cc3)cc2)[C@]12C(=O)Nc1ccccc12 | 0.0385 | -0.236 (inactive) | -0.968 (inactive) | -1.62 (inactive) | -1.06 (inactive) | -0.22 | -0.258 | 0.475 | 0.846 | 1.18 |
| CN1C(=O)C2C(C1=O)C1C=C(c3ccc(CO)cc3)C2C(C2CC2)N1Cc1cc2c(cc1Br)OCO2 (stereo not given) | 0.164 | -5.17 (inactive) | -0.401 (inactive) | 0.622 (inactive) | -1.62 (inactive) | 1.75 | 0.138 | 1.16 | 1.65 | 0.796 |
| Cc1ccc(S(=O)(=O)N2CC(C(=O)O)=CCC2c2ccccc2)cc1 (stereo not given) | -0.0669 | 0.0982 (inactive) | -0.153 (inactive) | -0.266 (inactive) | 0.222 (inactive) | -0.134 | -0.128 | 1.08 | -0.307 | -0.861 |
| CCN(CC)c1ccc(N2CC=CC34O[C@@H]5/C=C\CCC(C)OC(=O)C5[C@H]3C(=O)N(CCCCCCO)[C@@H]4C2=O)cc1 (stereo not given in full) | -0.449 | -0.406 (inactive) | 0.398 (inactive) | 0.886 (inactive) | 0.57 (inactive) | -0.629 | -0.359 | 0.84 | 0.0844 | -0.166 |
| O=C1NC(=O)C2C1C=CC(C(O)c1cccs1)N2Nc1ccccn1 (stereo not given) | 0.0343 | 0.847 (inactive) | -1.39 (inactive) | -0.712 (inactive) | -1.04 (inactive) | -0.0099 | -0.214 | 0.484 | 0.244 | -0.0541 |
| O=C1O[C@H](c2ccccc2)[C@H](c2ccccc2)N2[C@H]1[C@@H](C(=O)NC[C@H](O)c1ccccc1)[C@]1(C(=O)Nc3ccc(C#CC4=CCCCC4)cc31)[C@H]2c1ccc(O)cc1 | 0.688 | -5.36 (inactive) | -0.354 (inactive) | -0.602 (inactive) | -0.912 (inactive) | 0.758 | 0.121 | 0.769 | 1.08 | 1.51 |
| O=C1OCC=C[C@H]2OC34C=CCN(Cc5ccccc5)C(=O)[C@H]3N(CCCO)C(=O)[C@@H]4[C@@H]12 (stereo not given in full) | -0.312 | -2.33 (inactive) | -1.04 (inactive) | -0.899 (inactive) | -0.59 (inactive) | -0.707 | 0.222 | -0.667 | -0.239 | 1.44 |
| O=C1O[C@@H](c2ccccc2)[C@@H](c2ccccc2)N2[C@@H](c3ccc(O)cc3)[C@]3(C(=O)Nc4ccccc43)[C@@H](C(=O)NC[C@H](O)c3ccccc3)[C@H]12 | 0.062 | -2.34 (inactive) | 0.184 (inactive) | 0.0921 (inactive) | 0.175 (inactive) | -0.26 | -0.176 | -1 | 0.371 | 0.142 |
| CCCNC(=O)[C@@]1(C)c2ccccc2C(=O)N(Cc2ccc(OC(F)(F)F)cc2)[C@H]1c1ccc(CO)cc1 | -0.0508 | -2.65 (inactive) | 0.28 (inactive) | -0.0259 (inactive) | -0.326 (inactive) | -0.456 | 0.249 | 0.243 | 0.6 | 0.628 |
| COc1ccc(C(=O)Nc2cccc(CN3C(=O)[C@@]4(O[C@@H](CCn5cc([C@H](O)c6ccccc6)nn5)[C@H]([Si](C)(C)c5ccc(OC)cc5)[C@H]4C)c4ccccc43)c2)cc1 | 0.417 | -6.59 (inactive) | -0.301 (inactive) | 0.833 (inactive) | 0.834 (inactive) | 0.0185 | 0.0714 | -0.12 | 0.377 | 1.89 |
| CO[C@H]1O[C@H](CO)[C@@H](OC(=O)Nc2ccc3c(c2)OCO3)[C@H](OC(=O)Nc2ccc3c(c2)OCO3)[C@H]1OC(=O)Nc1ccc2c(c1)OCO2 | 0.158 | -1.2 (inactive) | -0.416 (inactive) | 1.05 (inactive) | -0.808 (inactive) | 0.697 | 0.297 | 0.713 | 1.74 | 0.942 |
| COc1ccc(C(O)C2C=CC3C(=O)N(c4ccccc4)C(=O)C3N2Nc2ccccc2)c2ccccc12 (stereo not given) | 0.145 | -2.42 (inactive) | -1.12 (inactive) | 0.24 (inactive) | 1.79 (inactive) | 0.632 | 0.382 | -0.175 | 0.15 | -0.506 |
| CO[C@H]1O[C@H](CO)[C@@H](OC(=O)Nc2ccccc2-c2ccccc2)[C@H](OC(=O)Nc2ccccc2-c2ccccc2)[C@H]1OC(=O)Nc1ccccc1-c1ccccc1 | 0.764 | -3.73 (inactive) | -0.587 (inactive) | 1.65 (inactive) | -0.823 (inactive) | 0.244 | 0.243 | 0.93 | 0.885 | 1.61 |
| COCC1C2CC[C@H]3C(OCc4ccc(F)cc4C(F)(F)F)OC[C@]4(C)[C@H]3C2=C(CN4C(=O)OC(C)(C)C)[C@H](C)C1COC (stereo not given in full) | 0.33 | -1.84 (inactive) | 0.338 (inactive) | 0.0007 (inactive) | 0.172 (inactive) | 1.2 | 0.385 | 0.404 | 1.35 | -1.4 |
| COCCCNC(=O)[C@]1(Cc2ccccc2N=[N+]=[N-])N=C(c2ccc(OCCCO)cc2)O[C@@H]1c1ccccc1CN=[N+]=[N-] | 0.823 | -5.15 (inactive) | -0.421 (inactive) | 0.825 (inactive) | -1.47 (inactive) | 1.11 | 0.442 | 0.673 | 0.57 | 0.26 |
| COc1ccc([Si](C)(C)[C@H]2[C@H](CC(=O)N3Cc4ccccc4C[C@H]3CO)O[C@@]3(C(=O)N(Cc4cccc(I)c4)c4ccccc43)[C@@H]2C)cc1 | 0.378 | -4.1 (inactive) | -0.194 (inactive) | 5.99 (inactive) | -0.919 (inactive) | 0.795 | -0.0102 | 3.09 | 2.17 | 2.15 |
